What was measured:
Assay in all cases: DAPPL (digital affinity profiling via proximity ligation, sequencing); 10 mM Tris-HCl pH 7.5, 50 mM NaCl, 1 mM DTT, 4% glycerol, room temperature, 30 min; GST-TFs on glutathione beads, 16-mer random dsDNA library, 0.1% formaldehyde crosslink after washing; high values mean tight binding
Settings in all cases: protein: recombinant; tags: N-terminal GST; dsDNA, one strand shown
FLI1 = biological target: T1, FLI1 (Homo sapiens, UniProt Q01543 1-452)
T1 sequence: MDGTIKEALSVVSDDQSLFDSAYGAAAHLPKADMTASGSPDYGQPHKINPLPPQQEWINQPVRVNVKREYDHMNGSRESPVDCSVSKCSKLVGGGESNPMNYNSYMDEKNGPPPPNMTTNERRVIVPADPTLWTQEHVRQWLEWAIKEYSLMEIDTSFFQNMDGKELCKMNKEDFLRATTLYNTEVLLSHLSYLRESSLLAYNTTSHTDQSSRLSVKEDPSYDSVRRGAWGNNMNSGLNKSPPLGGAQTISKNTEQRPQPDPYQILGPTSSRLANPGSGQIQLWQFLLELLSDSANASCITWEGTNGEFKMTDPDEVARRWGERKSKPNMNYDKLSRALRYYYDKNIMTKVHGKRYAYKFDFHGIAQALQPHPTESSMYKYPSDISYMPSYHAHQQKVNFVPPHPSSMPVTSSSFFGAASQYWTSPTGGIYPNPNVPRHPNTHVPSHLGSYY
Method in brief: (§1)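 Yeast served to express human transcription factors as GST fusions, which were then captured on glutathione beads and labelled with DNA barcodes. Pooled with a tag-only sample, they were incubated with 200 nmole of a 16-mer random double-stranded DNA library for 30 min at room temperature in Tris/NaCl/DTT/glycerol buffer, washed, crosslinked with 0.1% formaldehyde, ligated by proximity, amplified by PCR and sequenced. Dividing each hexamer's read frequency for a factor by its frequency for the tag-only sample gives the binding signal.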

GABPA = biological target: T2, GABPA (Homo sapiens, UniProt Q06546 1-454)
T2 sequence: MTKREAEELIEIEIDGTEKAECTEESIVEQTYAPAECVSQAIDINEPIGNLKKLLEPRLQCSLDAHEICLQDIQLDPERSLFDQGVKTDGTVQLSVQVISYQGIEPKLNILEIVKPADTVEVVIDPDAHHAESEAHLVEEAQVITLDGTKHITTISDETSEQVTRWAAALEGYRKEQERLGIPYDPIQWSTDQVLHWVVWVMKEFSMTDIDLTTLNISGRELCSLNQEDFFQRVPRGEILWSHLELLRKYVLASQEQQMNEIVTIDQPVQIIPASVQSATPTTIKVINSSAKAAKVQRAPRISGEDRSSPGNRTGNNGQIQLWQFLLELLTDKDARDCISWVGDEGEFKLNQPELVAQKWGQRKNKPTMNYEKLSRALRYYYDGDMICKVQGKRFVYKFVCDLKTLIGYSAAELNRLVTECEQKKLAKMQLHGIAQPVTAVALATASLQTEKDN
Method in brief: as §1

SPI1 = SPI1 (Homo sapiens, UniProt P17947 1-270)
Method in brief: as §1

SPIB = SPIB (Homo sapiens, UniProt Q01892 1-262)
Method in brief: as §1

SPIC = biological target: T3, SPIC (Homo sapiens, UniProt Q8N5J4 1-248)
T3 sequence: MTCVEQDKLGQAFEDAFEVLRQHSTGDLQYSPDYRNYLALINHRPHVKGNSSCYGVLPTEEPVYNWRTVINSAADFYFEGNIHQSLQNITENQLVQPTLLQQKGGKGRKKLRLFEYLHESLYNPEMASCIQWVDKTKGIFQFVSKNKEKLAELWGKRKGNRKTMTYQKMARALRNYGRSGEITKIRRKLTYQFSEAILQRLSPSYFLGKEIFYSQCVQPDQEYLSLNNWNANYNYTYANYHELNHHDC
Method in brief: as §1

ELK4 = biological target: T4, ELK4 (Homo sapiens, UniProt P28324-2 1-405)
T4 sequence: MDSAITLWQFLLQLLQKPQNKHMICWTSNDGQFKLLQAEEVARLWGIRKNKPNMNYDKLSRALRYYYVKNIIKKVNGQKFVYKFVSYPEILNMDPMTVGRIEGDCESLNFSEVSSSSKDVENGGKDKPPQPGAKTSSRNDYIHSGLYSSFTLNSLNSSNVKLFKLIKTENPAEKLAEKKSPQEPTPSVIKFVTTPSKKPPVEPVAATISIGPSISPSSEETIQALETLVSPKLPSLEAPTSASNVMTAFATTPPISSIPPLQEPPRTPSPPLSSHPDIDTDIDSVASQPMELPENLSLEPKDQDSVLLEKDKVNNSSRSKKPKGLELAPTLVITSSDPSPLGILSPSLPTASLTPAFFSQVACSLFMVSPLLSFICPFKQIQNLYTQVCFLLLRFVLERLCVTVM
Method in brief: as §1

ETV2 = biological target: T5, ETV2 (Homo sapiens, UniProt O00321 1-342)
T5 sequence: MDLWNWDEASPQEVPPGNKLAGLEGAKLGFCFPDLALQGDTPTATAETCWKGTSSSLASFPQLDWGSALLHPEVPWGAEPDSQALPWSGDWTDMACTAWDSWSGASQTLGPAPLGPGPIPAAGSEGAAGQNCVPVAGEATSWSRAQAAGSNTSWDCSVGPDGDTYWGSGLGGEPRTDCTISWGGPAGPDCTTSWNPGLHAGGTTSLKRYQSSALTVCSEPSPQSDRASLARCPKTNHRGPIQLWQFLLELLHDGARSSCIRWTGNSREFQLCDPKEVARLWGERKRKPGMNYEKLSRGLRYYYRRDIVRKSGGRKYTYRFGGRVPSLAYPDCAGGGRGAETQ
Method in brief: as §1

ELF3 = biological target: T6, ELF3 (Homo sapiens, UniProt P78545 1-371)
T6 sequence: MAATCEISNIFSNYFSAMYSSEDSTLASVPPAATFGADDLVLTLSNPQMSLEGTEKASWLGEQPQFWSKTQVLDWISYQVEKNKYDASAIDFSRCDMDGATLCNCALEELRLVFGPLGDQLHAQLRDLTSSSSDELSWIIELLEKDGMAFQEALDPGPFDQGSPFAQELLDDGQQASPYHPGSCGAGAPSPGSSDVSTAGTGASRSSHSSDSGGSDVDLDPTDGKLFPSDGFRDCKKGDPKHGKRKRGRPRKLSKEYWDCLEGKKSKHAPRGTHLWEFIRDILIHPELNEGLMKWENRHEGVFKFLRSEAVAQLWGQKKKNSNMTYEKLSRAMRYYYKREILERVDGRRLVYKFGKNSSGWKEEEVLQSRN
Method in brief: as §1

ETV1 = ETV1 (Homo sapiens, UniProt P50549 1-477)
Method in brief: as §1

ERF = biological target: T7, ERF (Homo sapiens, UniProt P50548 1-548)
T7 sequence: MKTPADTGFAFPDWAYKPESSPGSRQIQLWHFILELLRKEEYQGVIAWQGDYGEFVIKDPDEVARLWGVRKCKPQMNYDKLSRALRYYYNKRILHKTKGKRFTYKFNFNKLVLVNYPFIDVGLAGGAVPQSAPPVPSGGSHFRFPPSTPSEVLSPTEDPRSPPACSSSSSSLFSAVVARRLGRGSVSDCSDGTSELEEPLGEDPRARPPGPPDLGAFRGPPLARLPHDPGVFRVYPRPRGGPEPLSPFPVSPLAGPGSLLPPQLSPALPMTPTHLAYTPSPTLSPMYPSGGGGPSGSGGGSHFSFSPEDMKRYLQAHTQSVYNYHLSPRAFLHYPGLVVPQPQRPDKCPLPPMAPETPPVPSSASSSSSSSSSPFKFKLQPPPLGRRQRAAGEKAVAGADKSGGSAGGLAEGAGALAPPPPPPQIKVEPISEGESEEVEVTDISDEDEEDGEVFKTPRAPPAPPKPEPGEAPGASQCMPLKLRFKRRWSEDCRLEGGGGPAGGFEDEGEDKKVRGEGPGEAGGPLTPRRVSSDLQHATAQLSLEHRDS
Method in brief: as §1

ETV3L = biological target: T8, ETV3L (Homo sapiens, UniProt Q6ZN32 1-361)
T8 sequence: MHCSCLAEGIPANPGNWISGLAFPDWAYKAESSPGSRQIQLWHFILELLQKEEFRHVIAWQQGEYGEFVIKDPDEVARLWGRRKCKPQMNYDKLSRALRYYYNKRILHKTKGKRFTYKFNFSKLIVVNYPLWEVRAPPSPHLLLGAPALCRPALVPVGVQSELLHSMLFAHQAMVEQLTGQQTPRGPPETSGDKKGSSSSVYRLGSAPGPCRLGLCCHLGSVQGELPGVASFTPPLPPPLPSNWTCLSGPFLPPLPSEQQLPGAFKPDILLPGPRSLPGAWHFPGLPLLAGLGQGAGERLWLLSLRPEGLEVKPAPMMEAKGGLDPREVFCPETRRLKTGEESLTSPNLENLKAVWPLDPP
Method in brief: as §1

ETV7 = biological target: T9, ETV7 (Homo sapiens, UniProt Q9Y603 1-341)
T9 sequence: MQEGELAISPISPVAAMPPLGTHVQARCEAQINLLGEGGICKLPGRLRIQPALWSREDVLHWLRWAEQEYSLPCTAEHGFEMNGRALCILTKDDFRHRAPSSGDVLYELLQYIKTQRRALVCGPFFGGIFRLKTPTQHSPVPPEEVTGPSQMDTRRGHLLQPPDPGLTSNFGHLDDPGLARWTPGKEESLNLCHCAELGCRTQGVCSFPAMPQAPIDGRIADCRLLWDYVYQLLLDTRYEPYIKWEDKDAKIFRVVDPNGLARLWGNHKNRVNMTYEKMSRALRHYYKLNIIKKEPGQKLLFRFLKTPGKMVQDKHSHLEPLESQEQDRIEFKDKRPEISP
Method in brief: as §1

ERG = biological target: T10, ERG (Homo sapiens, UniProt P11308 1-479)
T10 sequence: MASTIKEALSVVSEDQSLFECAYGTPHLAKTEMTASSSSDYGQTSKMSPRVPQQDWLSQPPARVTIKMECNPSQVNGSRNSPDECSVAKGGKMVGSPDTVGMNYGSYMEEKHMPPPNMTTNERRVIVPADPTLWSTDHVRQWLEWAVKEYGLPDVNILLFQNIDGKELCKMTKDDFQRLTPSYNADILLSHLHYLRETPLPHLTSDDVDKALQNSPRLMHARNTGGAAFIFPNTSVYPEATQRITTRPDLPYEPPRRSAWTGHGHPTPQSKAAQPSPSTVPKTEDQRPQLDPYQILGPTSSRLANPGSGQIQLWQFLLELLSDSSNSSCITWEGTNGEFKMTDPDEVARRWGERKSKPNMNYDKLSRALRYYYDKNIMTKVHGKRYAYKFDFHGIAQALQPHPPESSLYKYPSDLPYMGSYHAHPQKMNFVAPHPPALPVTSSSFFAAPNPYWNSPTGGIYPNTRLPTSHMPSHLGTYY
Method in brief: as §1

ELK3 = biological target: T11, ELK3 (Homo sapiens, UniProt P41970 1-407)
T11 sequence: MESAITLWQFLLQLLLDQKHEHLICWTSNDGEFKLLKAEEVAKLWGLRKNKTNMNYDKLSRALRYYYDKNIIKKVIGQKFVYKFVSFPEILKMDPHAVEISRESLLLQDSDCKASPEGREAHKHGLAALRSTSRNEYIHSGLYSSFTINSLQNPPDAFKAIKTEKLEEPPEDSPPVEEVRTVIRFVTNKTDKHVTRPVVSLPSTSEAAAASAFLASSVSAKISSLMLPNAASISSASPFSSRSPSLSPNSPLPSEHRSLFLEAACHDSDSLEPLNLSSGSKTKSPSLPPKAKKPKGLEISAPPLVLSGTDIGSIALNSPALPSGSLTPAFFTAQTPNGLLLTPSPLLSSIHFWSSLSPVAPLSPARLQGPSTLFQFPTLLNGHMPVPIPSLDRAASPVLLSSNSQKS
Method in brief: as §1

ELF4 = ELF4 (Homo sapiens, UniProt Q99607 1-663)
Method in brief: as §1

ETV3 = biological target: T12, ETV3 (Homo sapiens, UniProt P41162-2 1-143)
T12 sequence: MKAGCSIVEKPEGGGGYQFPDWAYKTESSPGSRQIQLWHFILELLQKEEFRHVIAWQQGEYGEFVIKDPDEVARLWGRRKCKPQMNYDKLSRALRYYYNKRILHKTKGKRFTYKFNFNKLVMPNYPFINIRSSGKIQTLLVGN
Method in brief: as §1

ETV1, sequence (P50549 whole entry): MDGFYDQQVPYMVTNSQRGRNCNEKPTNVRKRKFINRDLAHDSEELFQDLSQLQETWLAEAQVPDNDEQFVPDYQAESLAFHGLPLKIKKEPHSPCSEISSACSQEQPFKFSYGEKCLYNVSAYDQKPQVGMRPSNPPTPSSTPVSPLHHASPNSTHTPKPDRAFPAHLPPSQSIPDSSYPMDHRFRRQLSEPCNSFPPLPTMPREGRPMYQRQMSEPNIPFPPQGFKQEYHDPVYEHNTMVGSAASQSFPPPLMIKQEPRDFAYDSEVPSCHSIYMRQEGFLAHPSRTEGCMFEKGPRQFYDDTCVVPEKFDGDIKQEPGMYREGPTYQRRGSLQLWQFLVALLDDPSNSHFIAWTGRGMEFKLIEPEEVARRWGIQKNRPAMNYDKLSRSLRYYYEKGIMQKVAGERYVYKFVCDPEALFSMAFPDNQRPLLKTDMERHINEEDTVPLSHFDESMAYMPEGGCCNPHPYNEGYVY
SPIB, sequence (Q01892 whole entry): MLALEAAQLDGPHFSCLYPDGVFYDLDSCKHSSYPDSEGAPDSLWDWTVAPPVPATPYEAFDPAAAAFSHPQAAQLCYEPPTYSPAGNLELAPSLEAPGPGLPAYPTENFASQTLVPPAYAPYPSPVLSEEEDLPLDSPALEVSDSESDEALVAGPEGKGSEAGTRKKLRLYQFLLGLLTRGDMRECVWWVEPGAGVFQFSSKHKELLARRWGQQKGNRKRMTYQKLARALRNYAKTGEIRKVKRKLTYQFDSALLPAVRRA
ELF4, sequence (Q99607 whole entry): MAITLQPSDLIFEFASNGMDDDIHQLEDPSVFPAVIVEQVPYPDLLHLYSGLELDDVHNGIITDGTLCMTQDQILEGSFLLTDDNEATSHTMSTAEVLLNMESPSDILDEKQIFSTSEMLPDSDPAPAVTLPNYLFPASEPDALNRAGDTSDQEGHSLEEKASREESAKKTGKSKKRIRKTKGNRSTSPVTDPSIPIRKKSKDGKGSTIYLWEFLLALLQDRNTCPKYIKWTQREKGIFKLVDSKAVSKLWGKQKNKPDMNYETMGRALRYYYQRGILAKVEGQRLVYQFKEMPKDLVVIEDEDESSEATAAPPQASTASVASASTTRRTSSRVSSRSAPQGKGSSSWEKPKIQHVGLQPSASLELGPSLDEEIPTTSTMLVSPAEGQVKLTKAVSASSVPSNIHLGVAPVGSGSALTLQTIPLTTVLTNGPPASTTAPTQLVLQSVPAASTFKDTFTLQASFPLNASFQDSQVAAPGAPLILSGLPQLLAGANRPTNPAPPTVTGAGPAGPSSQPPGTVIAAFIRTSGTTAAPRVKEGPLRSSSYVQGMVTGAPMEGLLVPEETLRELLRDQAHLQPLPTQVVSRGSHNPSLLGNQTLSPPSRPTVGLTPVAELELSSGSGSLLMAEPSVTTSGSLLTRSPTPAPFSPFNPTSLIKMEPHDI

Sequence | binding signal (FLI1) | binding signal (GABPA) | binding signal (SPI1) | binding signal (SPIB) | binding signal (SPIC) | binding signal (ELK4) | binding signal (ETV2) | binding signal (ELF3) | binding signal (ETV1) | binding signal (ERF) | binding signal (ETV3L) | binding signal (ETV7) | binding signal (ERG) | binding signal (ELK3) | binding signal (ELF4) | binding signal (ETV3)
ATGCGT | 1.06 fold enrichment (6-mer frequency, TF over GST control) | 1.07 fold enrichment (6-mer frequency, TF over GST control) | 1.03 fold enrichment (6-mer frequency, TF over GST control) | 1.03 fold enrichment (6-mer frequency, TF over GST control) | 1.07 fold enrichment (6-mer frequency, TF over GST control) | 1.15 fold enrichment (6-mer frequency, TF over GST control) | 1.18 fold enrichment (6-mer frequency, TF over GST control) | 1.07 fold enrichment (6-mer frequency, TF over GST control) | 1.02 fold enrichment (6-mer frequency, TF over GST control) | 1.01 fold enrichment (6-mer frequency, TF over GST control) | 1.1 fold enrichment (6-mer frequency, TF over GST control) | 1.16 fold enrichment (6-mer frequency, TF over GST control) | – | – | – | –
GATACA | 1.03 fold enrichment (6-mer frequency, TF over GST control) | – | 1.01 fold enrichment (6-mer frequency, TF over GST control) | – | 1.07 fold enrichment (6-mer frequency, TF over GST control) | – | – | 1.08 fold enrichment (6-mer frequency, TF over GST control) | 1.06 fold enrichment (6-mer frequency, TF over GST control) | – | 1.05 fold enrichment (6-mer frequency, TF over GST control) | – | 1.03 fold enrichment (6-mer frequency, TF over GST control) | 1.03 fold enrichment (6-mer frequency, TF over GST control) | 1.08 fold enrichment (6-mer frequency, TF over GST control) | 1.01 fold enrichment (6-mer frequency, TF over GST control)
